Screening data as filed in PubChem.
Only some compounds are listed: those with a hit (about 2.8% of all), similar ones and a draw of the others.
CBFb-RUNX1 inh: blocks binding between human CBF-beta and RUNX1; Q01196+Q13951; AlphaScreen CBFb-His/RUNX1-biotin binding, biochemical; Potency, µM (top dose mostly 59.8 µM), for inactives: at the highest dose activity, negative = inhibition, usual class: inhibitors; 230,000 tested, under 10 active; AID 1477; also: % of control where 0% means no effect
Target sequence (Q01196 whole entry, looked up): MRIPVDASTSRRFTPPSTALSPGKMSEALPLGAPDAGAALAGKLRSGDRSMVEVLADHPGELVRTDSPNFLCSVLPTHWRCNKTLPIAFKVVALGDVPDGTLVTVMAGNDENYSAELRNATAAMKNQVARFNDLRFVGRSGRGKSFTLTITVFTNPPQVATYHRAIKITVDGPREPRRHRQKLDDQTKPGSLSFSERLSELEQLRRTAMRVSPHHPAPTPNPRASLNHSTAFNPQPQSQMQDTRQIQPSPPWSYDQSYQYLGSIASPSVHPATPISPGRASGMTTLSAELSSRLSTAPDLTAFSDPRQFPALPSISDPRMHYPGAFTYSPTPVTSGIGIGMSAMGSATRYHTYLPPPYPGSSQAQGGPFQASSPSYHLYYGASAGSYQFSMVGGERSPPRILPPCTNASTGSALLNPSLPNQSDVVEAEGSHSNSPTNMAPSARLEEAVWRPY
Target sequence (Q13951 whole entry, looked up): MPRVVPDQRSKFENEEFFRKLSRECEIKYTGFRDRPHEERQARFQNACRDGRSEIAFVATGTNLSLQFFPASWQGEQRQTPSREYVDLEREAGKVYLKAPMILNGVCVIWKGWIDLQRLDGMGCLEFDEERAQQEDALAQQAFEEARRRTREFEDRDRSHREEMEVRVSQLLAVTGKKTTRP
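Bead-based AlphaScreen assay; binding partners His-tagged CBF-beta and biotinylated RUNX1 at 30 nM each. Compound exposure 15 min after a 20-min protein preincubation; bead step 90 min; all steps at room temperature.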
D3 antag: D3 dopamine receptor (human) antagonism | actives 2.5% (n = 360,000) | D3R cells, DiscoveRx beta-arrestin luminescence, antagonist mode; hits give low values | P35462 | max response, negative = inhibition, % | AID 652054; in the data active = max response below about -50%; inconclusive = no clear call, values can overlap the other calls; also: % is scaled to controls: 0 for no effect and ±100 for the full control effect
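Cells plated overnight at 1500 cells/well, then exposed to library compounds with dopamine controls for 90 minutes at 37 degrees C. DiscoveRx reagent added for 30–60 minutes at room temperature; luminescence read, quantitative HTS format.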
DRD3 agonist: activates the human D3 dopamine receptor. D3R DiscoveRx beta-arrestin cells, luminescence, 90 min. max activation, %. actives 0.58% (n = 410,000). AID 652048; in the data active = max activation above about 30%; also: 0% is about no effect
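Cells at 1500/well, incubated overnight, then treated with pinned compounds (dopamine as control) for 90 min at 37 degrees C. DiscoveRx reagent added for 30 - 60 minutes at room temperature; luminescence read.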
MBNL1-CUG inh: inhibitors of human MBNL1 binding to CUG repeat RNA; Potency, µM (titrated, usually from 57.5 µM), for inactives: at the highest dose activity change, negative = inhibition, hits mostly inhibitors; TR-FRET MBNL1-His/biotin-(CUG)12 binding, 665/545 ratio; Q9NR56; actives 0.036% (n = 280,000); AID 2675; active = well fitted inhibition curve with a large enough effect in the signal ratio, with a control signal flat, not every such curve was filed as active; inconclusive = small, poorly fitted or top-dose-only effect, or effect the other way, or a change in a side signal; inactive = no such curve, though single readings can be large or run the other way; the % refers to the signal ratio; also: potency is read from the fitted curve at half-maximal effect; % is scaled to controls: 0 for no effect and ±100 for the full control effect
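Compound titration spanned 92 nM–58 uM against the MBNL1-His/biotin-(CUG)12 complex. After 60 min at room temperature with 5 nM streptavidin-XL665 and 0.055 ng/ul terbium anti-His, ratiometric 665/545 nm emission (Ex 340 nm) normalized to controls.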
PTHR1 ag: activates the human parathyroid hormone receptor PTHR1; Q03431; HEK293 GP2 PTHR1 cells, GloSensor cAMP luminescence, 1 h; Potency, µM (top dose mostly 115 µM), inactives show at the highest dose activation, actives largely listed as activators; AID 743266; actives 0.075% (n = 410,000); also: potency is read from the fitted curve at half-maximal effect; nearly all actives have a fitted effect of over 55% in size
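HEK-293-derived GP2 cells expressing PTHR1 and a GloSensor cAMP reporter, 3,000/well, plated overnight, given luciferin plus IBMX (each 0.5 mM as added) for 1 h at 37 °C, then compound for 1 h at 37 °C. Luminescence was read after 15 min at room temperature.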
Integrin act MD: activates integrin-mediated alleviation for muscular dystrophy | actives 0.064% (n = 350,000) | alpha7betagal myoblasts, beta-gal FDG fluorescence, 48 h | Potency, µM (titrated, usually from 38.3 µM), without a hit: at the highest dose activation, hits mostly activators | AID 624291;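 also: potency is read from the fitted curve at half-maximal effect; 100% = response of the positive control SU9516; nearly all actives have a fitted effect of over 60% in size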
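alpha7betagal+/- myoblasts (passage 13, 250/well) treated 48 h at 37C with compounds at 1:260 dilution of DMSO stock. Lysed, then beta-galactosidase activity read as FDG fluorescence (ex 480/em 540) after 30 min, with pre-read for autofluorescence.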
* marks the source's active call; other numbers are inactive results; i = inactive; ? = inconclusive; . = not tested or not shown; ! = a repeat was not active; [ ] = remark or other dose. Unless noted, calls follow the shape of the dose curve; as a rule, active = well fitted curve in the direction sought with a large enough effect; inconclusive = small, poorly fitted or top-dose-only effect, or another doubt; inactive = no such curve, though single readings can be large; an effect the other way counts as inactive or inconclusive.

SMILES	CBFb-RUNX1 inh	D3 antag	DRD3 agonist	MBNL1-CUG inh	PTHR1 ag	Integrin act MD
COC(=O)Cc1c(O)ccn(Cc2ccc3c(c2)OCO3)c1=O	-3%	7	11	-5%	i	10µM*
CCN(CC)CCOC(=O)c1ccc(NC(=O)/C=C/c2cccs2)cc1	1%	-101*	-12	?	-9%	-22%
Cc1ccc(S(=O)(=O)N2CCCCC2)cc1NC(=O)Cn1cnnn1	4%	-1	2	-5%	i	34%
CC1=NN(C(=S)Nc2ccccc2)C(c2ccccc2)C1 (stereo not drawn)	-3%	?	-8	.	i	19%
NC(Cc1ccccc1)C(=O)O (stereo not drawn)	.	.	9	.	.	.
Cc1ccc(CN2CCC(C)(Oc3ccc(Cl)cc3)C2)cc1 (stereo not drawn)	.	-95*	-15	.	-22%	.
O=C(CS(=O)(=O)c1ccc(Cl)cc1)NCCS(=O)(=O)c1ccc(Cl)cc1	17%	16	-13	.	i	23%
CC(C)CNC(=O)c1cccc(NC(=O)C(C)Oc2ccccc2)c1 (stereo not drawn)	4%	-10	-22	-4%	16%	-26%
O=C(NCCN1CCC(n2c(=O)[nH]c3ccccc32)CC1)c1ccccc1	.	-113*	-13	.	i	.
COc1ccc(C(=O)N2CCCC(N3CCN(c4ccccc4F)CC3)C2)c(OC)n1 (stereo not drawn)	.	-20	38*	4%	-10%	-47%
O=C(NCCN1CCN(c2ccccc2)CC1)C1CCN(S(=O)(=O)c2cccc3nonc23)CC1	1%	-7	41*	14%	i	-15%
CSc1nc(N)c2c3c(sc2n1)CN(C)CC3	.	-52*	4	17%	-2%	2%
COc1cc(C)c(C(C)C)cc1S(=O)(=O)N1CCN(C)CC1	2%	-18	0	2%	i	-16%[7.66 µM]
O=[N+]([O-])c1ccc(/C=N\O)o1	.	.	-3	.	.	.
c1ccc(CC2CNc3ccccc3CN2)cc1 (stereo not drawn)	1%	-52*	-5	6%	-8%	2%
Nc1c(C(=O)CSc2nccn2-c2cccc(F)c2)c(=O)[nH]c(=O)n1C1CC1	.	-21	2	.	-1%	4%
O=S(=O)(Nc1ccc(-n2cccc2)cc1)c1ccc(Cl)cc1Cl	-27%	-53*	-1	?	-32%	-11%
COc1[nH]c2ccc(F)cc2c1C(=O)OCC1CCN(CCNS(C)(=O)=O)CC1	25%	-55*	-74	.	-34%	.
Cn1cc(C(F)(F)F)nc1-c1ccc(OCC(O)CNCCOc2ccc(O)c(C(N)=O)c2)cc1 (stereo not drawn)	-8%	-4	101*	-12%	-11%	.
CCc1ccc(C2=CC(c3cccc(C)c3)n3c(nc4ccccc43)N2)cc1 (stereo not drawn)	.	.	-18	.	-62%	.
O=C(NC1CC(=O)N(c2ccc(F)cc2)C1)c1ccc(S(=O)(=O)N2CCCCC2)cc1 (stereo not drawn)	.	.	-14	.	i	.
COC(=O)C1=C(C)N(Cc2ccccc2)C(=NCc2ccc(OC)cc2)N[C@H]1c1ccccc1	.	-54*	-40	4%	11%	-46%
Cc1cc(Br)ccc1NC(=O)CN(C)C(=O)C1CCN(C(=O)c2ccc(Cl)cc2)CC1	.	14	0	.	-29%	-19%
O=C(Cn1cnc2ccccc21)N/N=C/c1cccs1	-4%	6	7	?	i	-6%
O=C(NC1CCN(Cc2ccccc2)C1)c1cccc(S(=O)(=O)N2CCOCC2)c1 (stereo not drawn)	.	?	-29	.	i	1%
SMILES	CBFb-RUNX1 inh	D3 antag	DRD3 agonist	MBNL1-CUG inh	PTHR1 ag	Integrin act MD
c1cncc(-c2nnc(-c3ccco3)o2)c1	11%	-108*	2	-4%	?	27%
CC(C)n1cc(CN2CCC(C(=O)Nc3ccc(Oc4ccccc4F)cc3)CC2)cn1	.	-61*	0	-8%	-8%	?
COCCn1c(C)cc(C(=O)COC(=O)c2ccc(Br)o2)c1C	-5%	-82*	-3	11%	-45%	?
Clc1ccc(-c2nc(Cc3ccccc3)no2)cc1	17%	-17	-8	-7%	-9%[57.5 µM]	0%
COCc1cccc(-c2csc(C(C)(O)c3cccc(F)c3)n2)c1 (stereo not drawn)	.	-90*	-21	.	-19%	.
O=C(CN1C(=O)C2(OCCO2)c2ccccc21)c1ccc(Cl)cc1	2%	-22	3	-8%	i	-2%[7.66 µM]
CCn1cc(C(=O)N2CCN(c3ccccc3F)CC2)c(=O)c2ccc(C)nc21	7%	1	0	-4%	-6%	-12%
COC(=O)c1cccc(Nc2ncnc3ccc(C)cc23)c1	6%	12	-3	42%	-23%	-3%
CC1CC(C)CN(C(=O)/C(=C\c2ccccc2)c2ccccc2)C1 (stereo not drawn)	9%	0	2	.	-28%	-24%
O=C1C(=C(c2ccccc2)N2CCOCC2)Cc2ccccc21	.	-125*	-20	.	-47%	-61%
CCCCNc1c(-c2ccc(SC(C)CC)cc2)nc2ccccn12 (stereo not drawn)	.	52	30*!	.	-41%	-42%
CC(C)=CCC1C(=O)N(c2ccccc2)N(c2ccccc2)C1=O	.	.	-20	.	.	.
CC(=O)C1=CCC(c2ccccc2)N(Cc2ccccc2)C1 (stereo not drawn)	.	-2	5	.	-20%	.
O=S(=O)(NCc1ccc(Cl)cc1)c1cnc[nH]1	7%	-12	-2	-7%	i	21%
CCOC(=O)[C@]12CCC=C1N(Cc1ccccc1)C(=O)[C@H](CC(=O)NCC13CC4CC(CC(C4)C1)C3)C2	.	-53*	-10	.	-8%	.
CCc1cccc(NC(=O)CCCCCC2NC(=O)NC2C)c1 (stereo not drawn)	.	-2	-1	0.1µM*	-3%	7%
COc1cccc(C(=O)OCC(=O)NCCCc2ccccc2)c1	.	-16	23	3%	i	4%
